In PubChem BioAssay (NCI):
This is part of a sample that, as a whole, favours compounds with a hit. Of some 79,000 tested, about 15% had one in any assay. Unmarked numbers belong to inactive results. Activity calls are given as the source filed them. Cut-off read from the data, not from the text of the source: active = growth inhibition above about 70%; inactive = the rest.

How the values were obtained:
[1] = NCI Yeast Anticancer Drug Screen. Data for the rad50 strain (AID 155);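 note: 0% = growth of vehicle-only cultures of the same strain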; details: S. cerevisiae rad50 strain growth inhibition, hits give high values
Method in brief: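 Genetically altered yeast (DNA repair pathway); compound treatment; growth inhibition vs vehicle ctrl.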

[2] = NCI Yeast Anticancer Drug Screen. Data for the mec2-1 strain (AID 157); details: S. cerevisiae mec2-1 strain, hits give high values
Method in brief: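 Mutant yeast (mec2-1) grown with compound; growth inhibition relative to vehicle control reported.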

[3] = NCI Yeast Anticancer Drug Screen. Data for the sgs1 mgt1 strain (AID 161);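 note: 0% = growth of cultures given vehicle only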; details: S. cerevisiae sgs1 mgt1 strain, hits give high values
Method in brief: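 Percent growth inhibition was derived by comparing compound-exposed mutant yeast with vehicle-exposed cultures. The strain carries alterations in DNA damage repair.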

[4] = NCI Yeast Anticancer Drug Screen. Data for the cln2 rad14 strain (AID 165);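 note: 0% = growth equal to vehicle treated cultures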; details: S. cerevisiae cln2 rad14 strain, hits give high values
Method in brief: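 Readout is yeast growth inhibition versus vehicle-treated controls, using a strain with cln2 and rad14 alterations exposed to compound.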

[5] = NCI Yeast Anticancer Drug Screen. Data for the bub3 strain (AID 167); details: S. cerevisiae bub3 mutant strain, hits give high values
Method in brief: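 Yeast carrying a defined mutation is treated with each compound, and growth is compared with that of vehicle-exposed cells to give inhibition.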

[6] = NCI Yeast Anticancer Drug Screen. Data for the mlh1 rad18 strain (AID 175); details: S. cerevisiae mlh1 rad18 strain growth inhibition, hits give high values
Method in brief: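 Genetically defined yeast (DNA repair-deficient) exposed to compounds; growth inhibition determined relative to vehicle.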

[7] = at 5.0 µM (retest, dose inferred, filed as 0.5)
[8] = at 50.0 µM (retest, dose inferred, filed as 5.0)

SMILES | growth inhibition [1, 7] | growth inhibition [1, 8] | growth inhibition ([1]; at 50.0 µM) | growth inhibition [2, 7] | growth inhibition [2, 8] | growth inhibition ([2]; at 50.0 µM) | growth inhibition [3, 7] | growth inhibition [3, 8] | growth inhibition ([3]; at 50.0 µM) | growth inhibition [4, 7] | growth inhibition [4, 8] | growth inhibition ([4]; at 50.0 µM) | growth inhibition [5, 7] | growth inhibition [5, 8] | growth inhibition ([5]; at 50.0 µM) | growth inhibition [6, 7] | growth inhibition [6, 8] | growth inhibition ([6]; at 50.0 µM)
CCc1cc2c(c3c1C(=O)CC3)C(C)(C)CCC2 | 1% | 96% (active) | 11% | 2% | 96% (active) | 34.6% | 1% | 97% (active) | 6.4% | 2% | 97% (active) | 13.8% | 12% | 97% (active) | 48.5% | -6% | 97% (active) | 5%
NCCCN1c2ccccc2Sc2ccc(Cl)cc21 | -7% | 75% (active) | -10.7% | 12% | 58% | -25.5% | 10% | 83% (active) | 13.4% | 0% | 20% | -25.7% | -1% | 37% | 71.9% (active) | 17% | 98% (active) | 18.1%
CCOc1nc(N)nc(C)c1N=Nc1ccc(Cl)cc1Cl | 10% | 92% (active) | 72.8% (active) | 0% | 50% | 16.9% | 5% | 88% (active) | 22.4% | 15% | 77% (active) | 36.4% | 5% | 94% (active) | 73.8% (active) | 14% | 97% (active) | 45%
O=C(O)CCSc1ncnc2nc[nH]c12 | 3% | 0% | -22.9% | 1% | -18% | -12.8% | 0% | -24% | -30.5% | -25% | -97% | 27.4% | -10% | -7% | -18.8% | -7% | -1% | -13.9%
Cc1ccc(Cl)cc1NC(=O)N(C)CCOC(=O)Nc1cccc(Cl)c1 | 32% | 95% (active) | 88.7% (active) | 31% | 97% (active) | 91% (active) | 41% | 97% (active) | 92.9% (active) | 22% | 97% (active) | 90% (active) | 23% | 94% (active) | 92.3% (active) | 41% | 98% (active) | 90.5% (active)
CCCCCCC(/C=C/c1c(Cl)cccc1Cl)=N\O | -4% | 24% | 83.4% (active) | -4% | 46% | 91.7% (active) | -6% | 67% | 91.3% (active) | -1% | 12% | 69.1% | -4% | 53% | 92.8% (active) | -10% | 56% | 94.2% (active)
Brc1ccc(N=Nc2ccc(-c3ccc[cH-]3)cc2)cc1.[Fe+2].c1cc[cH-]c1 | 3% | -3% | 16.1% | 4% | 1% | 6.65% | 7% | -14% | 6.3% | 8% | 11% | 5.75% | 6% | 9% | 45.4% | -2% | 1% | 14.7%
CC12C(=O)OC(=O)C1C1c3ccccc3C2c2ccccc21 (configuration not stated) | 71% (active) | 99% (active) | 89.7% (active) | 82% (active) | 99% (active) | 89.5% (active) | 26% | 90% (active) | 89.3% (active) | 51% | 95% (active) | 86.8% (active) | 54% | 90% (active) | 89.5% (active) | 76% (active) | 99% (active) | 88% (active)
FC(F)(F)c1ccccc1NC(=S)SCc1ccc2c(c1)OCO2 | 7% | 95% (active) | 98.8% (active) | 8% | 98% (active) | 99% (active) | 1% | 97% (active) | 99% (active) | 2% | 96% (active) | 98% (active) | 3% | 95% (active) | 98.3% (active) | 1% | 96% (active) | 99% (active)
O=S(=O)(Sc1ccccc1)C(c1ccccc1)c1ccccc1 | 3% | 72% (active) | -21.6% | 2% | 71% (active) | -1.25% | 2% | 66% | 14.1% | 1% | 28% | -12.8% | -4% | 97% (active) | 62% | 4% | 72% (active) | 6.85%
Oc1cc(-[n+]2ccccc2)c(O)c2ccccc12 | 15% | 82% (active) | -11.2% | 9% | 68% | 3.45% | 5% | 80% (active) | -5.35% | 9% | 71% (active) | 37.8% | 21% | 91% (active) | 6.3% | 28% | 83% (active) | 20.8%
CCCCc1cc2c(cc1O)CCC1C2CC[C@@]2(C)C1CC[C@@H]2O (some centres not stated) | 5% | 96% (active) | 67.5% | -6% | 95% (active) | 78.5% (active) | -5% | 95% (active) | 80.6% (active) | 2% | 97% (active) | 86.8% (active) | -27% | 96% (active) | 81.7% (active) | -2% | 96% (active) | 84.6% (active)
Cc1ccc2c(n1)C(=O)C=CC2=O | 25% | 94% (active) | 80.1% (active) | 5% | 94% (active) | 89.5% (active) | 22% | 90% (active) | 80.8% (active) | 22% | 77% (active) | 22.9% | 20% | 97% (active) | 80.8% (active) | 17% | 93% (active) | 36.2%
COC(=O)C(=O)C(C(=O)Nc1cccc(C)c1C)C1Sc2ccccc2NC1=O (configuration not stated) | 99% (active) | 99% (active) | 51.1% | 88% (active) | 88% (active) | 70.2% (active) | 99% (active) | 99% (active) | 69.5% | 95% (active) | 95% (active) | 52.8% | 65% | 65% | 81.7% (active) | 92% (active) | 92% (active) | 81.5% (active)
CCOc1ccc2nc(NC(=O)c3c/c(=N\NC(=O)C[N+](C)(C)C)c4ccc(O)cc4o3)sc2c1 | 57% | 64% | 99.3% (active) | 28% | 53% | 99.6% (active) | 33% | 65% | 99.3% (active) | 13% | 61% | 98.6% (active) | 62% | 62% | 99.3% (active) | 41% | 52% | 99.2% (active)
ICCCCCCCCCC[n+]1ccc2ccccc2c1 | 32% | 98% (active) | 88.9% (active) | 89% (active) | 99% (active) | 89.8% (active) | 52% | 99% (active) | 89.3% (active) | 42% | 99% (active) | 85.4% (active) | 78% (active) | 99% (active) | 92.7% (active) | 28% | 96% (active) | 90.5% (active)
CCCCCCCCCCCC[N+]1(C)CCCC1c1cccnc1 (configuration not stated) | 19% | 97% (active) | 50.5% | 13% | 98% (active) | 97.5% (active) | 4% | 98% (active) | 51.9% | 5% | 98% (active) | 94.3% (active) | 27% | 92% (active) | 97.5% (active) | 19% | 97% (active) | 96.9% (active)
CNCCN[C@@H]1c2cc3c(cc2[C@@H](c2cc(OC)c(O)c(OC)c2)[C@H]2C(=O)OC[C@@H]21)OCO3 | 96% (active) | 97% (active) | 78.8% (active) | 43% | 91% (active) | 65.3% | -24% | 75% (active) | 88.1% (active) | 3% | 42% | 82.4% (active) | -3% | 84% (active) | 87% (active) | 43% | 89% (active) | 87.8% (active)
CC(=O)NC1C(=O)CC(c2ccccc2)N(C)C1c1ccccc1 (configuration not stated) | 2% | 2% | 7.55% | 2% | 6% | 6.55% | -2% | 1% | 25.3% | 4% | 0% | 36.1% | 2% | 3% | 18% | 1% | -7% | 31.7%
